Common to all, as to assay: DAPPL (digital affinity profiling via proximity ligation, sequencing); 10 mM Tris-HCl pH 7.5, 50 mM NaCl, 1 mM DTT, 4% glycerol, room temperature, 30 min; GST-TFs on glutathione beads, 16-mer random dsDNA library, 0.1% formaldehyde crosslink after washing; high values mean tight binding
The target of assay [1] is T1, FEV (Homo sapiens, UniProt Q99581 1-238).
T1 sequence: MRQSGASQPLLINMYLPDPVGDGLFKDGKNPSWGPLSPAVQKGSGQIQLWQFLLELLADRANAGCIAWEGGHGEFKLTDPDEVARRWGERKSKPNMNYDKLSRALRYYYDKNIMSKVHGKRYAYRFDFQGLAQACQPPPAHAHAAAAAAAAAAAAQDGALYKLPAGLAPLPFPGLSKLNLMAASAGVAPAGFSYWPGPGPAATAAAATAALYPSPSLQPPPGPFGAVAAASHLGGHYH
The settings on record: protein: recombinant; tags: N-terminal GST; dsDNA, one strand shown. In outline: (§1)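 Binding signal is given per hexamer as its read frequency for a factor divided by its frequency in the tag-only sample. GST-fused human transcription factors were expressed in yeast, captured on glutathione beads, barcoded with DNA and pooled with that sample, then incubated with 200 nmole of a 16-mer random double-stranded DNA library in Tris/NaCl/DTT/glycerol buffer for 30 min at room temperature. The pools were then washed, crosslinked, proximity-ligated, amplified by PCR and sequenced on an Illumina NextSeq500.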

The target of assay [2] is ETV5 (Homo sapiens, UniProt P41161 1-510). The settings on record: protein: recombinant; tags: N-terminal GST; dsDNA, one strand shown. The essentials: as §1
Assay [3] addresses HSF1 (Homo sapiens, UniProt Q00613 1-529). As to conditions: protein: recombinant; tags: N-terminal GST; chain copies: 3; dsDNA, one strand shown. The essentials:
as §1

Assay [4] addresses T2, SPIC (Homo sapiens, UniProt Q8N5J4 1-248).
T2 sequence: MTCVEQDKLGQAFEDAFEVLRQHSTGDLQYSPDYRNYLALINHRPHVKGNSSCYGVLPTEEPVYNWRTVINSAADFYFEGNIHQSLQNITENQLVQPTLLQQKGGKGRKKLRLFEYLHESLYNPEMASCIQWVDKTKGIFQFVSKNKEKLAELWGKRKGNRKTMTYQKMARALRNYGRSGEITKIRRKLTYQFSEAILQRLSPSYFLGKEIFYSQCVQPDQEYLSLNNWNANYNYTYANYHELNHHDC
As to conditions: protein: recombinant; tags: N-terminal GST; dsDNA, one strand shown. In outline:
as §1

The target in assay [5] is ELF4 (Homo sapiens, UniProt Q99607 1-663). As to conditions: protein: recombinant; tags: N-terminal GST; dsDNA, one strand shown. The essentials: as §1
Assay [6] has as its target T3, ELK4 (Homo sapiens, UniProt P28324-2 1-405).
T3 sequence: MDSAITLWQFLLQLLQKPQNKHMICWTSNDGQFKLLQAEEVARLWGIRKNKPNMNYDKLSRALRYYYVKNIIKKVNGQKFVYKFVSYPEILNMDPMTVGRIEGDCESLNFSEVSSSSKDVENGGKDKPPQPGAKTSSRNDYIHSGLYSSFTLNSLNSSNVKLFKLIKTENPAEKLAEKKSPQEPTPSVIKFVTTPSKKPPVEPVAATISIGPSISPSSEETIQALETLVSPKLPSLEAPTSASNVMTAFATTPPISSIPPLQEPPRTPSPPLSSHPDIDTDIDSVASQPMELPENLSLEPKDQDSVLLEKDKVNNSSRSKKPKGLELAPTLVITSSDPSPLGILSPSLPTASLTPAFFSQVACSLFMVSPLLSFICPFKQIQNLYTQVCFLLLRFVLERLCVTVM
As to conditions: protein: recombinant; tags: N-terminal GST; dsDNA, one strand shown. In outline: as §1

The target of assay [7] is T4, ETV2 (Homo sapiens, UniProt O00321 1-342).
T4 sequence: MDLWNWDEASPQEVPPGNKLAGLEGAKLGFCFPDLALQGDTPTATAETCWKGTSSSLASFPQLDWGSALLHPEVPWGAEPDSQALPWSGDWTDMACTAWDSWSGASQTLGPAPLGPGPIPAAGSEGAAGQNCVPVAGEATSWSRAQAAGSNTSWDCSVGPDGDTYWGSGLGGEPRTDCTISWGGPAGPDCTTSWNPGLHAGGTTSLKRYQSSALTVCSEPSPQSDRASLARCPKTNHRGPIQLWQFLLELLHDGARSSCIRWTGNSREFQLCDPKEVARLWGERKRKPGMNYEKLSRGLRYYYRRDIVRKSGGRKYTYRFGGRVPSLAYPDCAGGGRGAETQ
The settings on record: protein: recombinant; tags: N-terminal GST; dsDNA, one strand shown. In outline: as §1

The target of assay [8] is T5, ELF3 (Homo sapiens, UniProt P78545 1-371).
T5 sequence: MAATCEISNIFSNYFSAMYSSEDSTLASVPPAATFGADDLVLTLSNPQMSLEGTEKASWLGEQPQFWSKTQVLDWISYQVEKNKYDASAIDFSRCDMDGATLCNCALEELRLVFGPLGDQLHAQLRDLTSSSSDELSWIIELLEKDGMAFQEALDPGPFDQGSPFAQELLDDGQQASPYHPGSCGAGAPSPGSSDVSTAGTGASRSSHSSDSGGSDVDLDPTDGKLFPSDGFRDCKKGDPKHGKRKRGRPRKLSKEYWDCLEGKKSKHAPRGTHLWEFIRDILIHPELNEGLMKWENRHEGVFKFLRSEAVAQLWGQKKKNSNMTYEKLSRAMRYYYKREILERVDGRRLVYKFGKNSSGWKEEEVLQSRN
The settings on record: protein: recombinant; tags: N-terminal GST; dsDNA, one strand shown. The essentials: as §1

In assay [9] the target is CRX (Homo sapiens, UniProt O43186 1-299). As to conditions: protein: recombinant; tags: N-terminal GST; dsDNA, one strand shown. The essentials: as §1
The target in assay [10] is ETV1 (Homo sapiens, UniProt P50549 1-477). The settings on record: protein: recombinant; tags: N-terminal GST; dsDNA, one strand shown. In outline: as §1
In assay [11] the target is T6, ERF (Homo sapiens, UniProt P50548 1-548).
T6 sequence: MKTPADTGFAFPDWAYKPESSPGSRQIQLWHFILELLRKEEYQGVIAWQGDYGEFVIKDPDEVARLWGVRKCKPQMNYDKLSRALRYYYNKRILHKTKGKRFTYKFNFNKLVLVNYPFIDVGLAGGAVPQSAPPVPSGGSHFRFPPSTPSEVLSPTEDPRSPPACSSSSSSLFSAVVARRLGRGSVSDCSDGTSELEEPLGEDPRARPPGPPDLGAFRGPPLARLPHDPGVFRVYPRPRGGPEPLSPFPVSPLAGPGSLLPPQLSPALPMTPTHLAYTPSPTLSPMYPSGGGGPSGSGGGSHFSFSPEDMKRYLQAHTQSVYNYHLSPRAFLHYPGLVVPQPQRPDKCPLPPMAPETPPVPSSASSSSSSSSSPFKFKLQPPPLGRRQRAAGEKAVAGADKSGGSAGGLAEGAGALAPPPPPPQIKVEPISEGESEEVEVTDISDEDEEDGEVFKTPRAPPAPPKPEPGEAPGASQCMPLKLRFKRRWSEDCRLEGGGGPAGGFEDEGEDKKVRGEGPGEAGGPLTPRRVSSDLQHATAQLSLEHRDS
As to conditions: protein: recombinant; tags: N-terminal GST; dsDNA, one strand shown. The essentials:
as §1

Assay [12] concerns the target T7, ETV3L (Homo sapiens, UniProt Q6ZN32 1-361).
T7 sequence: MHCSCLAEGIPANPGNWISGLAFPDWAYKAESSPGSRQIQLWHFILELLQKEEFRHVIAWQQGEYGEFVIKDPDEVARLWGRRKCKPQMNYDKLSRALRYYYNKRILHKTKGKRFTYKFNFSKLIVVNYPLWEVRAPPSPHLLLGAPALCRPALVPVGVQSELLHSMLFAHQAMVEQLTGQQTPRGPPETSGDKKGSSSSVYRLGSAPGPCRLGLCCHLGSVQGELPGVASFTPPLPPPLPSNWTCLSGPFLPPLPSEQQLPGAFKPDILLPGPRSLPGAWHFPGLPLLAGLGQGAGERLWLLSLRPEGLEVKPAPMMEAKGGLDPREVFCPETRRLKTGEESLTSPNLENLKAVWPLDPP
As to conditions: protein: recombinant; tags: N-terminal GST; dsDNA, one strand shown. In outline:
as §1

Assay [13] addresses T8, ETS2 (Homo sapiens, UniProt P15036 1-469).
T8 sequence: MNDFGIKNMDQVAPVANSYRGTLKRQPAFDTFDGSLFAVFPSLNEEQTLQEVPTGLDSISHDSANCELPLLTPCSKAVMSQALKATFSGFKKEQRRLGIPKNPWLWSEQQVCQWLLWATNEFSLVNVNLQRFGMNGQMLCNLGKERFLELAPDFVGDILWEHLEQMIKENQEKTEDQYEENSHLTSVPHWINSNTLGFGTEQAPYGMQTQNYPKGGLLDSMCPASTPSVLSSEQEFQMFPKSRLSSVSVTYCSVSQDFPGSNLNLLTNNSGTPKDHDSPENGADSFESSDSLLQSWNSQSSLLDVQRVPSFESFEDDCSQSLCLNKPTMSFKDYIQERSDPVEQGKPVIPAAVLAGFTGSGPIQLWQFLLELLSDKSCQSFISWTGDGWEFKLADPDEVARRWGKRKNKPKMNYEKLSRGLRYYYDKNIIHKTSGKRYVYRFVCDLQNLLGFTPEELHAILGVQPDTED
The settings on record: protein: recombinant; tags: N-terminal GST; dsDNA, one strand shown. In outline: as §1

Assay [14] deals with T9, SPDEF (Homo sapiens, UniProt O95238 1-335).
T9 sequence: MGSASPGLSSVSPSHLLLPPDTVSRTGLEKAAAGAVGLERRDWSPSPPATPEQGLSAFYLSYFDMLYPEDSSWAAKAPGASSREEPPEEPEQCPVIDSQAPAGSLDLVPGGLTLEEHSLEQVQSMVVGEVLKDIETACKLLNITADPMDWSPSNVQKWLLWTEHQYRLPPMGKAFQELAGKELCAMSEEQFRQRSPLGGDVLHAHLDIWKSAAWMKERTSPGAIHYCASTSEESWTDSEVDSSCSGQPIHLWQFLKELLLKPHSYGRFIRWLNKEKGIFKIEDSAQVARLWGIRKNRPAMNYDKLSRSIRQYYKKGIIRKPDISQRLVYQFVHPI
The settings on record: protein: recombinant; tags: N-terminal GST; dsDNA, one strand shown. In outline:
as §1

Assay [15] concerns the target T10, ETV7 (Homo sapiens, UniProt Q9Y603 1-341).
T10 sequence: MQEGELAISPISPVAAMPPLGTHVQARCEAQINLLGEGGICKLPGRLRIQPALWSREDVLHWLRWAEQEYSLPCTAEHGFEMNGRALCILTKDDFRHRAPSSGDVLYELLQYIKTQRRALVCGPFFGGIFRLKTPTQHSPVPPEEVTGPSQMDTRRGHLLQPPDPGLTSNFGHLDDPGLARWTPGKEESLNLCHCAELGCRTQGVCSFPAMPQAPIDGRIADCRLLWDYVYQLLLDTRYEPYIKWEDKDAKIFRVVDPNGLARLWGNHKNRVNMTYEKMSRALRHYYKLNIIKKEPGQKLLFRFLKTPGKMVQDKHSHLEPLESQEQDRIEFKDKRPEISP
As to conditions: protein: recombinant; tags: N-terminal GST; dsDNA, one strand shown. In outline: as §1

Assay [16] has as its target T11, ELF5 (Homo sapiens, UniProt Q9UKW6-2 1-255).
T11 sequence: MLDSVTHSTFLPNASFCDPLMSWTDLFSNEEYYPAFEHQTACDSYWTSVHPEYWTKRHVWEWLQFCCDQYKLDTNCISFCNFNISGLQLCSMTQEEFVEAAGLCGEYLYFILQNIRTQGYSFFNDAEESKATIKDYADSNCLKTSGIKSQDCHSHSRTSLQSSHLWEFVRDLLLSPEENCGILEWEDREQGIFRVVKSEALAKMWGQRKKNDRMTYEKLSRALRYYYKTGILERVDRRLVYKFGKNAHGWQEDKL
As to conditions: protein: recombinant; tags: N-terminal GST; dsDNA, one strand shown. In outline: as §1

The target in assay [17] is T12, ETV3 (Homo sapiens, UniProt P41162-2 1-143).
T12 sequence: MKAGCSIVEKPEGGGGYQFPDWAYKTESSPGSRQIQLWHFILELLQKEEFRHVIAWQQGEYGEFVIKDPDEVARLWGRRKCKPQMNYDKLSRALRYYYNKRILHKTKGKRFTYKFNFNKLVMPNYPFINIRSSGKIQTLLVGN
As to conditions: protein: recombinant; tags: N-terminal GST; dsDNA, one strand shown. The essentials:
as §1

The target of assay [18] is ETV6 (Homo sapiens, UniProt P41212 1-452). The settings on record: protein: recombinant; tags: N-terminal GST; dsDNA, one strand shown. The essentials: as §1
Chain of ETV6 (P41212 whole entry): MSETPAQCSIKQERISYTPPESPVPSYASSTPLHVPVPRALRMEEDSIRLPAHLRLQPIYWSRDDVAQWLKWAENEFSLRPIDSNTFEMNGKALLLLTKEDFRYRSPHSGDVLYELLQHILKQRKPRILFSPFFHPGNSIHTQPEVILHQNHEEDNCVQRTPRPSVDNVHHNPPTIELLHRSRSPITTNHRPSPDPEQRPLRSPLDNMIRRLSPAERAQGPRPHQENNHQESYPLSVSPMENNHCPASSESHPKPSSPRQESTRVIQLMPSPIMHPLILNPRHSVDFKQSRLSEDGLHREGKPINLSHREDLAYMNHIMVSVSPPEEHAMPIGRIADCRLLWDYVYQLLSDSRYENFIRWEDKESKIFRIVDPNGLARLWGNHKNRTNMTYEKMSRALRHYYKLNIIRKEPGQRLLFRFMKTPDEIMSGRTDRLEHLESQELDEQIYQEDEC

Chain of HSF1 (Q00613 whole entry): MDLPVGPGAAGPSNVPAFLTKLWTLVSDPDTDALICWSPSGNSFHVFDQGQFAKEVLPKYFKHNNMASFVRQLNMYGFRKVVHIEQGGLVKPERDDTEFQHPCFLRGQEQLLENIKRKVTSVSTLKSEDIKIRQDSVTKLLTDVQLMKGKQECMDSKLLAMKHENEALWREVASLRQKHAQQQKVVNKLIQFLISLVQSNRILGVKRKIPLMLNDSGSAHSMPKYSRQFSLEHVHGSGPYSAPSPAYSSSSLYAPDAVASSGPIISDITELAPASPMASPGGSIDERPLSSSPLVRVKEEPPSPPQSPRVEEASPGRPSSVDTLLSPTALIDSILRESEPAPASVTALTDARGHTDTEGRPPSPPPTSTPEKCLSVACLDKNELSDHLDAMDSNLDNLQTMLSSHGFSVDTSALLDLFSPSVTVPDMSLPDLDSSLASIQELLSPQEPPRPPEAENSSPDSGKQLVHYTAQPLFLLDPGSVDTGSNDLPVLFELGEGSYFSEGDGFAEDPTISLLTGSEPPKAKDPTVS
Chain of CRX (O43186 whole entry): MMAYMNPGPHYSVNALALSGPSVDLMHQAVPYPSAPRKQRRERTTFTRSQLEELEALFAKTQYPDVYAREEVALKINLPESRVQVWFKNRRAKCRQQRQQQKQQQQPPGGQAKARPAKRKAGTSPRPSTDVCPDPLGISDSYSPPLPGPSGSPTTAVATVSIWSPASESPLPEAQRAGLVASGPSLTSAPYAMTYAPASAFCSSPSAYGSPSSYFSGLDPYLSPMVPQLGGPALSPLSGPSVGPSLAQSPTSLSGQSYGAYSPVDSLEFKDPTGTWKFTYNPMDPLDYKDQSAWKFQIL
Chain of ELF4 (Q99607 whole entry): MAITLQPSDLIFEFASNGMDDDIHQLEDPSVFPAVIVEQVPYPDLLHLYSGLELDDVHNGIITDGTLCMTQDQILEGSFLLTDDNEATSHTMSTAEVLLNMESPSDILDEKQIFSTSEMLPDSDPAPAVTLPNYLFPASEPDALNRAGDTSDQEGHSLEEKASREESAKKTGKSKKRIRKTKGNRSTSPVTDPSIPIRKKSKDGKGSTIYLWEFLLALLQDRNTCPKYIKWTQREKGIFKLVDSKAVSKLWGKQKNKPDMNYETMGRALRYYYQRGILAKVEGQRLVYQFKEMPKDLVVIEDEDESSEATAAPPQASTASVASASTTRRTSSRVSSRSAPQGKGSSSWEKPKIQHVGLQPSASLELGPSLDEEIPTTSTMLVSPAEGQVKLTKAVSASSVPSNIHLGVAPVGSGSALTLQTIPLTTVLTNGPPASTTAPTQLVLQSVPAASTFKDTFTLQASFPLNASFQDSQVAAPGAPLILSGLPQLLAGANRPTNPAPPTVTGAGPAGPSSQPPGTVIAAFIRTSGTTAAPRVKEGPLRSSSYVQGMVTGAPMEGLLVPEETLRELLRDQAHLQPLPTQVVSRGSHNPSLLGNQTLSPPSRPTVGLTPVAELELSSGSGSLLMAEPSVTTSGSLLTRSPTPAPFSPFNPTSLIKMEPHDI
Chain of ETV1 (P50549 whole entry): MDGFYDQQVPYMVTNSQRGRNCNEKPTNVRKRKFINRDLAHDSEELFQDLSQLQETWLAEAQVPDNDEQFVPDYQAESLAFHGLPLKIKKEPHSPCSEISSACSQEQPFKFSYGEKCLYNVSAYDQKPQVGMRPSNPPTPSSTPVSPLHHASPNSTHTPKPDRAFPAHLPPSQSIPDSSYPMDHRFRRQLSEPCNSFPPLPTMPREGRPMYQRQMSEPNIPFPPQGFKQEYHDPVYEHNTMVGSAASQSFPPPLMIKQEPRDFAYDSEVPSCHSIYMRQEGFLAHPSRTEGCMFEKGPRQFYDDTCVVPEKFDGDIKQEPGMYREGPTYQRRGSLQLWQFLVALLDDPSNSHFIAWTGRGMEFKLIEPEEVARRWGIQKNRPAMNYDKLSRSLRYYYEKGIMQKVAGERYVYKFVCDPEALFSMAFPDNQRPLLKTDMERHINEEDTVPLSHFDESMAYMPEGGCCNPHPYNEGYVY
Chain of ETV5 (P41161 whole entry): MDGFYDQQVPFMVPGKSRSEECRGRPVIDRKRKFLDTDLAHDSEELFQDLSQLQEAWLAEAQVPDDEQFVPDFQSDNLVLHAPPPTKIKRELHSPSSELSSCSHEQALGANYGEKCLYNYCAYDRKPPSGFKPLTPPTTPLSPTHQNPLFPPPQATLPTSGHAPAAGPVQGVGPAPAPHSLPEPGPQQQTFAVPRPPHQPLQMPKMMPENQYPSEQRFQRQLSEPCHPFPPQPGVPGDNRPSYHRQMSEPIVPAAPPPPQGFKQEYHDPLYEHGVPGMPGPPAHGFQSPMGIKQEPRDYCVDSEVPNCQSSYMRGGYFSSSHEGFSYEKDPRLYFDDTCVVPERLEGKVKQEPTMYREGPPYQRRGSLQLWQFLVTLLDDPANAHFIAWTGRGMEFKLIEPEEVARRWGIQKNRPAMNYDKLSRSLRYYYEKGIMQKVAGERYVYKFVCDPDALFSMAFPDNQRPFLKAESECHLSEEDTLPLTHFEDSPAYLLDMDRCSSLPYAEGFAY

Turning to TCGTTT, the binding signal in [1] is 1.14 fold enrichment (6-mer frequency, TF over GST control); in assay [2], 1.09 fold enrichment (6-mer frequency, TF over GST control); in assay [3], 1.02 fold enrichment (6-mer frequency, TF over GST control); in assay [4], 1.15 fold enrichment (6-mer frequency, TF over GST control); in assay [5] it was 1.17 fold enrichment (6-mer frequency, TF over GST control); in assay [6], 1.24 fold enrichment (6-mer frequency, TF over GST control). Further, the binding signal in [7] was 1.3 fold enrichment (6-mer frequency, TF over GST control); in assay [8], 1.27 fold enrichment (6-mer frequency, TF over GST control); in assay [9], 1.08 fold enrichment (6-mer frequency, TF over GST control); in assay [10] it was 1.18 fold enrichment (6-mer frequency, TF over GST control); in assay [11], 1.07 fold enrichment (6-mer frequency, TF over GST control); in assay [12] it was 1.15 fold enrichment (6-mer frequency, TF over GST control). The binding signal in assay [13] is 1.28 fold enrichment (6-mer frequency, TF over GST control); in assay [14] it was 1.12 fold enrichment (6-mer frequency, TF over GST control); in [15], 1.31 fold enrichment (6-mer frequency, TF over GST control); in assay [16], 1.27 fold enrichment (6-mer frequency, TF over GST control); in [17] it was 1.25 fold enrichment (6-mer frequency, TF over GST control); in [18], 1.15 fold enrichment (6-mer frequency, TF over GST control).

Values taken from article PMC7862700, “An all-to-all approach to the identification of sequence-specific readers for epigenetic DNA modifications on cytosine”.
